IL-1B inflam inh – qHTS for Inhibitors of Inflammasome Signaling: IL-1-beta AlphaLISA Primary Screen | THP-1 LPS/ATP IL-1B secretion, AlphaLISA, 16 h; stronger effect = lower value | activity change, % at 57.5 µM | 360,000 compounds, 4.7% hits; in the data active = activity change below about -50%; inconclusive = mostly about -30% to -49%
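THP-1 cells pretreated 1 hr with compounds (up to 57.5 uM final), then stimulated with LPS (250 ng/mL final) plus ATP (1.25 mM final); secreted IL-1B measured by AlphaLISA after 16 hr, decreased signal indicating inhibition.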
ELG1 repair inh – qHTS screen for small molecules that inhibit ELG1-dependent DNA repair in human embryonic kidney (HEK293T) cells expressing luciferase-tagged ELG1; HEK293T ELG1-luciferase reporter, luminescence, 16 h; DNA damage induced by 5-fluorouridine; Potency, µM (titrated, usually from 46.1 µM), usual class: inhibitors; 330,000 compounds, 2.3% hits; note: nearly all actives have a fitted effect of over 55% in size
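DMSO vehicle served as the neutral condition. Each well held 2,000 cells given 5-fluorouridine plus compound; after 16 hr at 37 °C/5% CO2, ONE-Glo was added and luciferase measured 30 min later.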
TDP1 cell noCPT – qHTS for Inhibitors of human tyrosyl-DNA phosphodiesterase 1 (TDP1): qHTS in cells in absence of CPT; 420,000 compounds, 15% hits; DT40 Tdp1-/- hTDP1 cells, no CPT, ATP luminescence, 48 h; Potency, µM (top dose mostly 46.2 µM), most hits filed as inhibitors; AID 686978, 2013; note: nearly all actives have a fitted effect of over 55% in size
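A cellular qHTS used chicken DT40 cells lacking endogenous Tdp1 but carrying stably transfected human TDP1. Compounds were applied without camptothecin, and cell growth kinetics were judged by ATP-dependent luminescence after ≥48 hr.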
DT40 TDP1 CPT – qHTS for Inhibitors of human tyrosyl-DNA phosphodiesterase 1 (TDP1): qHTS in cells in presence of CPT; chicken DT40 Tdp1-/-;hTDP1 cells + 20 nM CPT, ATP luminescence, 48 h; Potency, µM (doses to about 46.2 µM), hits mostly inhibitors; 420,000 compounds, 12% hits; note: nearly all actives have a fitted effect of over 55% in size
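Chicken DT40 Tdp1-/- cells stably complemented with human TDP1 were seeded at 400 cells/well in medium containing 20 nM camptothecin, exposed to pin-transferred compounds, and grown at 37 °C for at least 48 hr. Viability was read as ATP luminescence.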
RORgamma inh – qHTS for inhibitors of ROR gamma transcriptional activity; Nuclear receptor ROR-gamma (Mus musculus), P51450; Drosophila S2 Gal4-RORgamma UAS-luciferase reporter, 20 h; Potency, µM (titrated, usually from 53.6 µM), hits mostly inhibitors; 310,000 compounds, 5.4% hits; AID 2551, 2010; note: nearly all actives have a fitted effect of over 60% in size
Target sequence (P51450 whole entry, looked up, the tested form may be a part): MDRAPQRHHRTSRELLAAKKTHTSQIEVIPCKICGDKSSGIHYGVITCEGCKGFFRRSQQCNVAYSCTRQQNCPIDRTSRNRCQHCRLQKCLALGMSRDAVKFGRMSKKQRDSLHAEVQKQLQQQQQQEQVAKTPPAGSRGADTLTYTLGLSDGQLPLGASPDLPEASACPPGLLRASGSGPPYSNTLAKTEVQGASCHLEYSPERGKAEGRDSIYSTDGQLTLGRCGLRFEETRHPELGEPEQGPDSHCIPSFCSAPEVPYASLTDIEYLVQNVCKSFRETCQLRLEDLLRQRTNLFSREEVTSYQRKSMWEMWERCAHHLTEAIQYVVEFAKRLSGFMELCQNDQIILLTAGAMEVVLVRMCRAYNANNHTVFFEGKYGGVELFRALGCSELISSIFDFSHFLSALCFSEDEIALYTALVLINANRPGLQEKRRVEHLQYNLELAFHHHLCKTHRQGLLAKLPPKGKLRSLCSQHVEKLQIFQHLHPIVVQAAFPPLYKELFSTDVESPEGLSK
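In this cell-based reporter format, copper sulfate (700 uM final) drives Gal4–ROR gamma fusion expression from a metallothionein promoter in Drosophila Schneider cells; compounds preincubated 1 hr, reporter read after 20 hr at ambient temperature.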
Gal4-VP16 FLuc – VP16 counterscreen qHTS for inhibitors of ROR gamma transcriptional activity; Drosophila S2 Gal4-VP16 UAS-luciferase, luminescence, 20 h; Potency, µM (titrated, usually from 53.6 µM), hits mostly inhibitors; 310,000 compounds, 3.5% hits;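 note: Gal4-VP16 expression switched on by copper sulfate through the metallothionein promoter; nearly all actives have a fitted effect of over 50% in size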
Hits are given with their value; n = inactive; u = inconclusive; x = no result shown; [ ] = another dose, or the depositor's remark. The list is not random: actives were taken first. Their share in the collection is about 21%. Unless noted, calls come from the whole dose curve; as a rule, active = well fitted curve in the direction sought with a large enough effect; inconclusive = small, poorly fitted or top-dose-only effect, or another doubt; inactive = no such curve, though single readings can be large; an effect the other way counts as inactive or inconclusive.

SMILES	IL-1B inflam inh	ELG1 repair inh	TDP1 cell noCPT	DT40 TDP1 CPT	RORgamma inh	Gal4-VP16 FLuc
CCNC(=O)COc1ccc(OCc2ccccc2)cc1	n	u	u	n	u	u
COc1cc2nc(N3CCCN(C)CC3)nc(OC3CCN(C)CC3)c2cc1OC	x	x	14µM	u	x	x
c1cnn(-c2nc(N3CCOCC3)nc(N3CCOCC3)n2)c1	u	u	5.8µM	6.5µM	n	n
COC1=CC(=O)OC(c2ccccc2)C1 (stereo unspecified)	n	x	n	n	x	x
COc1cccc(C2C3=C(CC(C)(C)CC3=O)Nc3cc4c(cc32)OCO4)c1 (stereo unspecified)	u	u	n	n	n	n
O=CNc1cc(-c2cccc(F)c2)cn2c(-c3ccc(F)cc3)cnc12	n	x	u	29µM	x	x
CC1=C(C)CC(c2ccccc2)C(C(=O)c2ccccc2O)C1 (stereo unspecified)	x	x	x	x	n[10 µM]	n[10 µM]
CC(C)C(=O)Nc1cccc(COc2ccccc2CN(Cc2ccccc2)C(=O)OC(C)(C)C)c1	n	x	23µM	u	x	x
Fc1ccc(-c2nc3ccc(Br)cn3c2Cc2ccsc2)cc1	n	x	u	u	x	x
COc1ccc(-n2c(=O)c3ccc(C(=O)NCc4ccc(C)cc4)cc3n(CC(=O)Nc3ccc(C)cc3)c2=O)cc1	x	x	20.6µM	u	x	x
COc1ccc2c(c1)OC[C@H]1c3cc4c(cc3O[C@@H]21)OCO4	x	x	n[9.04 µM]	n[9.04 µM]	n	n
Cn1c(=O)n(C)c2cc(CNC(=O)[C@H]3O[C@@H](n4ccc(=O)[nH]c4=O)[C@H](O)[C@@H]3O)ccc21	n	x	n	n	x	x
Cc1nc(Nc2ncc3c(n2)CC(C)(C)CC3=O)nc2ccccc12	n	x	n	n	x	x
S=c1[nH]nc(-c2cccc(Cl)c2)n1Cc1ccccc1	n	n	n	n	2.5µM	2.5µM
CCCCN1CC(COCc2ccccc2)Oc2cccc(Oc3ccccc3)c2S1(=O)=O (stereo unspecified)	n	x	18.4µM	u	x	x
COc1c2c(cc3c1C(CC(=O)c1c(O)c(OC)c4occc4c1OC)[N+](C)(C)CC3)OCO2 (stereo unspecified)	x	x	n[9.04 µM]	n[9.04 µM]	n	n
CC1(C(=O)Nc2cccc(C#N)c2)CCN1C(=O)C1(c2ccccc2)CC1 (stereo unspecified)	n	x	u	5.2µM	x	x
O=C(NCCCCc1ccccc1)c1cccc(NC(=O)C2CCCCC2)c1	n	x	25.9µM	u	x	x
CCOC(=O)[C@]12CCCC=C1N(Cc1cccc3ccccc13)C(=O)[C@H](CC(=O)NCc1cccs1)C2	n	x	23µM	u	x	x
COc1ccc(Cl)cc1/C=C(\C#N)C(N)=O	n	n	u	u	n	n
CCOC(=O)c1oc2c(c1C)-c1nn(Cc3cccc(Cl)c3)cc1CC2	x	x	n	u	x	x
CCCN(CCC)c1nc2ccccc2nc1C(C#N)C(=O)OCCOC (stereo unspecified)	-62	x	23µM	u	n	n
COc1cccc(Nc2ccc(C(=O)O)cc2[N+](=O)[O-])c1	n	n	n	n	n	n
CCc1cc(=O)oc2c(C)c(O[C@@H]3O[C@H](CO)[C@@H](O)[C@H](O)[C@H]3O)ccc12	n	n	10.3µM	n	n	n
COC(=O)CCSc1cc(NCCOC(C)=O)c([N+](=O)[O-])c2nonc12	-97	n	18µM	11µM	n	n
SMILES	IL-1B inflam inh	ELG1 repair inh	TDP1 cell noCPT	DT40 TDP1 CPT	RORgamma inh	Gal4-VP16 FLuc
Cc1cccc(Cc2c(C)nc3nc(SCc4cccc(F)c4)nn3c2C)c1	x	x	u	21µM	x	x
CCC1(C)Cc2c(sc3c2c(=O)n(-c2ccccc2)c(=O)n3C)CO1 (stereo unspecified)	n	u	n	n	n	n
CN(CCOc1ccc(Cl)cc1)C(=O)c1cccc(S(=O)(=O)N2CCN(c3ccc(F)cc3)CC2)c1	n	x	5.2µM	7.3µM	x	x
CCOC(=O)N1CCC(NC(=O)c2ccc(CS(=O)c3cccc(C)c3)o2)CC1 (stereo unspecified)	n	n	n	n	n	n
COc1ccccc1CNCC(=O)Nc1ccc(N(C)C)cc1	n	u	u	u	n	n
CCOc1ccc(NS(=O)(=O)c2ccc(C(=O)NC3CCC(O)CC3)cc2)cc1 (stereo unspecified)	n	n	n	n	x	x
Cc1cc([N+](=O)[O-])ccc1NC(c1nnc(-c2ccccc2)o1)c1ccccc1F (stereo unspecified)	x	x	n	n	x	x
COc1ccc(F)cc1CN1CCN(c2cc(C)nc3c4c(C)cc(C)nc4nn23)CC1	x	u	x	x	20µM	u
CCOc1ccccc1C(=O)N[C@H](C(=O)OCc1cc([N+](=O)[O-])cc2c1OCOC2)C(C)C	n	21µM	16µM	u	n	n
CCOc1ccccc1-n1c(SCC(=O)NC(C)(C)C)nnc1-c1ccoc1C	n	u	n	n	n	n
Cc1ccc[n+](CC(=O)/C=C2\N(C)c3ccccc3C2(C)C)c1	n	n	1.6µM	1.2µM	u	n
CN1CCC(=NNC(=O)CN(c2ccc([N+](=O)[O-])cc2)S(=O)(=O)c2ccccc2)CC1	n	n	n	n	n	n
O=c1sc2ccccc2n1Cc1ccccc1	n	u	n	n	n	n
Cc1c(Cc2ccccc2)c(NCCCO)n2c(nc3ccccc32)c1C#N	n	u	16µM	21µM	n	n
CCCNC(=O)C1(C)CCCN(Cc2ccc(-c3ccccn3)cc2)C1 (stereo unspecified)	n	x	13µM	16µM	x	x
CCC(=O)Nc1sc2c(c1C(=O)Nc1ccc(OC)cc1)CCC(C(C)(C)C)C2 (stereo unspecified)	x	x	n	n	x	x
CC1CCc2nn(CC(=O)NCc3ccco3)cc2C1 (stereo unspecified)	n	u	u	21µM	n	u
CCc1nnc(NC(=O)CSc2nnc(CSc3nc(C)cc(C)n3)o2)s1	n	n	n	n	5.62µM	12.6µM

Source: PubChem
